Sm TGR inh: S. mansoni TGR enzyme inhibition | Q962Y6 | purified TGR, DTNB reduction, TNB absorbance 405 nm | 360,000 compounds, 3% hits | Potency, µM (doses to about 114 µM), for inactives: top-dose activity change, negative = inhibition, usual class: inhibitors; note: potency is the fitted concentration of half-maximal effect; % is set by controls: 0 for no effect and ±100 for the full control effect; nearly all actives have a fitted effect of over 60% in size
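TGR 20 nM + NADPH 100 uM (dispensed conc.), cpd preinc 15 min RT; start with NADPH (500 uM addition) then DTNB (15 mM addition). Kinetic TNB absorbance, 405 nm filter. Four-parameter Hill fit across titration.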
LmPK inh: inhibitors of Leishmania mexicana pyruvate kinase | purified LmPK, Kinase-Glo ATP luminescence, 1 h | Potency, µM (highest dose often 57.5 µM), for the others: at the top dose activity change, negative = inhibition, most hits filed as inhibitors | 290,000 compounds, 0.37% hits; note: potency is the fitted concentration of half-maximal effect; % is set by controls: 0 for no effect and ±100 for the full control effect
Target sequence (Q27686 whole entry, looked up): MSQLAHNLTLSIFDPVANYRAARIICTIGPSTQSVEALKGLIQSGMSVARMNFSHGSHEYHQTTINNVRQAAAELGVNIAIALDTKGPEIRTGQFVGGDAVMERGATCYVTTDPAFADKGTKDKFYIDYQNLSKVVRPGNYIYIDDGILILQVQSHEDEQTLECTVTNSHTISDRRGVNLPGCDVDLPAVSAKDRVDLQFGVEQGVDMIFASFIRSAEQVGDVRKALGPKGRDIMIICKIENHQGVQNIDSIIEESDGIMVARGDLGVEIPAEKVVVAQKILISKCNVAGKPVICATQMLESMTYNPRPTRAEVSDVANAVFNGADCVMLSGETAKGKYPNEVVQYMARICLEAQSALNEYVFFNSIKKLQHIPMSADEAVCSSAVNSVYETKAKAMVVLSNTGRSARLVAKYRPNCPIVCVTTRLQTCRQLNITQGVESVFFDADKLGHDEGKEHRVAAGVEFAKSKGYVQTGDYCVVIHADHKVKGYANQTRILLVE
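qHTS format; LmPK 0.1 nM; substrates PEP 0.5 mM and ADP 0.1 mM. One-hour room-temperature incubation, then coupled luciferase luminescence; 0.5 nM enzyme wells mark activation.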
Shiga toxin inh: Shiga toxin inhibition. inhibition, % at 38.7 µM. 290,000 compounds, 9.2% hits. Vero cells, Shiga toxin protein synthesis inhibition reporter; in the data active = inhibition mostly above about 28%, no sharp cut-off; inactive = mostly below about 43%; note: 0% is about no effect
Giardia FBPA inh: inhibitors of Giardia lamblia fructose-1,6-bisphosphate aldolase; purified Giardia FBPA; A8B2U2; 290,000 compounds, 0.71% hits; Potency, µM (titrated, usually from 59.6 µM), inactives show at the top dose activity, negative = inhibition, actives largely listed as inhibitors; note: potency is the fitted concentration of half-maximal effect; % is set by controls: 0 for no effect and ±100 for the full control effect; nearly all actives have a fitted effect of over 55% in size
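Giardia FBPA (40 nM reagent) was preincubated 10 min at RT with compound (up to 57.5 uM final), then substrate plus GAPDH/TPI/NAD/arsenate coupling system with diaphorase/resazurin was added; resorufin fluorescence (525/598 nm) was read after 20 min.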
Cycloheximide cs: counter-screen for Shiga toxin inhibitors: cycloheximide protein synthesis inhibition; cell reporter, cycloheximide protein synthesis inhibition counterscreen; 300,000 compounds, 12% hits; AID 2314; max response, %; in the data active = max response mostly above about 13%, no sharp cut-off; inactive = mostly below about 14%; note: read at 38.3 µM for the half of the compounds with a filed dose; 0% is about no effect
TbPYK inhibitor: inhibitors of Trypanosoma brucei pyruvate kinase; Potency, µM (top dose mostly 76.8 µM), for the others: at the top dose activity, negative = inhibition, most hits filed as inhibitors; TbPYK enzyme, Kinase-Glo Plus ATP luminescence, 45 min; Q57TT1; 410,000 compounds, 0.12% hits; note: potency is the fitted concentration of half-maximal effect; % is set by controls: 0 for no effect and ±100 for the full control effect; nearly all actives have a fitted effect of over 50% in size
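ADP (130 uM final) triggers the TbPYK reaction after compound addition; incubation is 45 min at room temperature. Kinase-Glo Plus is then added and luminescence imaged. Normalized data are fitted to concentration-effect curves.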
Active calls of the source: *; ? = inconclusive; / = no result given; + = active, no number; [ ] = dose if it differs, or a comment. The sample as a whole holds a higher share of hits than the screen did. Unless noted, calls come from the whole dose curve; as a rule, active = well fitted curve in the direction sought with a large enough effect; inconclusive = small, poorly fitted or top-dose-only effect, or another doubt; inactive = no such curve, though single readings can be large; an effect the other way counts as inactive or inconclusive.

SMILES	Sm TGR inh	LmPK inh	Shiga toxin inh	Giardia FBPA inh	Cycloheximide cs	TbPYK inhibitor
C/C(=N\NC(=O)COc1ccccc1)c1cccs1	3%	0%	70*	2%	54*	-9%
Cc1cccc(NNC(=O)c2c(F)cccc2Cl)c1	8%	4%	-5	-6%	-1	0%
Cc1nn(-c2ccccc2)c(Cl)c1C(=O)NCC(=O)O	3%	4%	-23	11%	-1	4%
O=C(Nc1ccc(Br)cc1C(=O)O)c1ccc2c(c1)C(=O)N(Cc1ccccc1)C2=O	-22%	-10%	36*	/	34*	-1%
CCNC(=S)N1CCN(Cc2ccc3c(c2)OCO3)CC1	16%	2%	-8	5%	-3	0%
CCCSCCCNC(=O)C1CCN(c2nc3ccccc3nc2C(F)(F)F)CC1	-7%	/	/	/	/	-3%
COc1ccccc1NC(=O)N1CCCC1	/	2%	-13	-3%	9	2%
O=C(Nc1ccc2nc(-c3ccccn3)[nH]c2c1)C1CCCCC1	5%	1%	57*	9%	36*	-2%
C=CCc1cccc(/C=N/n2cnnc2)c1O	-24%	4%	-4	-8%	-3	-8%
CC(=O)Nc1ccc(C(=O)OCC(=O)/C(C#N)=C(\C)N)cc1	2%	12%	16	-1%	25*	1%
CCOc1ccc(C(=O)Nc2cccc(C(=O)OCc3cc(=O)n4cc(C)sc4n3)c2)cc1	3%	/	/	/	/	2%
CCOC(=O)N1CCN(C2=Nc3cccc4cccc2c34)CC1	-9%	-3%	-3	?	9	1%
CCOC(=O)/C(C#N)=C1/C(=O)N(Cc2ccccc2)c2ccccc21	0%	-7%	-4	10µM*	-1	-1%
COC(=O)Cc1ccc(NC(=O)c2ccc(Br)o2)cc1	-11%	?	71*	-9%	35*	6%
COc1cc(SC)ccc1C(=O)NCCc1ccccc1	2%	0%	74*	-1%	49*	-10%
O=C(CSCC(=O)N1CCOCC1)Nc1nc(-c2ccccc2)cs1	1%	1%	84*	-1%	35*	-4%
CC/C(=N\N1CCCCC1)c1c(O)[nH]c(=O)[nH]c1=O	2%	0%	17	0%	-2	1%
COc1cc(C(=S)N2CCCC2)ccc1OCc1ccccc1	0%	1%	66*	-9%	30*	2%
COc1ccc(Nc2cc(C(=O)NCCCN3CCN(c4ccc(OC)cc4)CC3)c3ccccc3n2)cc1	2%	/	/	/	/	1%
O=C(Nc1ccc(N2CCOCC2)nc1)c1ccc(Cl)cc1	-4%	-1%	49*	-1%	16*	-19%
COc1cc(Cl)c(C)cc1NC(=O)CNC(=O)Cn1ccc2ccccc2c1=O	-3%	/	/	/	/	-3%
Brc1cccc(-c2nnn3c2nc(NCc2ccc4c(c2)OCO4)c2ccccc23)c1	-6%	/	/	/	/	4%
CCN(C(=O)Cn1c(=O)n(-c2ccccc2)c(=O)c2ccc(C(=O)NCc3ccc4c(c3)OCO4)cc21)c1cccc(C)c1	1%	/	/	/	/	-4%
Cc1ccc(CN2C(=O)C3(SCC(=O)N3c3ccc(C)c(C)c3)c3ccccc32)cc1 (stereo not drawn)	-14%	/	/	/	/	-18%
O=C(NCc1ccccc1)C1=C[C@H](c2ccc(Br)cc2)C[C@H](OCc2ccc(CO)cc2)O1	-13%	1%	14	-12%	-1	-6%
SMILES	Sm TGR inh	LmPK inh	Shiga toxin inh	Giardia FBPA inh	Cycloheximide cs	TbPYK inhibitor
Nc1ccccc1SCc1cn2cccnc2n1	3%	4%	80*	-8%	24*	-17%
CC(C)(C)c1ccc(CN2CCN([C@H](c3ccccc3)c3ccc(Cl)cc3)CC2)cc1	/	/	/	/	/	3%
COc1ccc(NC(=S)Nc2ccc3nccnc3c2)cc1	32µM*	1%	54*	?	31*	-8%
C/C(CC(=O)Nc1cccnc1)=N\NC(=O)C(=O)NC(C)C	-25%	6%	16	-20%	6	2%
COc1ccc(C(=O)Cn2nnc(-c3ccccc3NC(=O)C3CC3)n2)cc1	1%	3%	52	4%	18*	-1%
O=C(Nc1ccc(N2CCN(C(=O)c3ccccc3)CC2)c(Cl)c1)c1ccc(Br)o1	-23%	-5%	14	-21%	-2	3%
CCOc1ccc(/C=N/NC(=O)c2ccoc2C)cc1OC	9%	-23%	77*	-12%	79*	-21%
Cc1cc(C)c(C#N)c(SCC(=O)Nc2nnc(-c3ccccc3)s2)n1	-6%	0%	6	-2%	-2	-3%
CC(=O)Nc1cccc(N=NN2CCCCC2)c1	/	-3%	38	-2%	17	6%
COC(=O)c1sc2nc3c(cc2c1N)COC(C)(C)C3	19%	-2%	198*	-7%	80*	1%
COc1ccc2c(c1)C(=NNc1ccc(C(=O)O)cc1)c1cc(OC)ccc1-2	-10%	-1%	43	0%	9	7%
CC/C(=N\N1CCCCCC1)c1c(O)n(-c2ccc(C)cc2)c(=O)[nH]c1=O	2%	-2%	-5	-1%	18*	-2%
O=C(c1cccc(F)c1)N1CCC2(CCN(Cc3ccccc3)CC2)CC1	/	/	/	8%	/	6%
CC(C)NC[C@@H](O)c1ccc(O)c(O)c1	?	0%	-7	7.1µM*	0	-7%
Oc1ccc(-c2nccc(-c3ccc(F)cc3)n2)cc1	1%	-3%	88*	0%	81*	-6%
Cc1cc2nn(-c3ccc(F)cc3)nc2cc1NC(=O)c1cccc2c(Cl)cccc12	11%	/	/	/	/	2%
COc1ccc(N2CCN(C(=O)C3CCN(S(=O)(=O)c4cn(C)cn4)CC3)CC2)cc1	-2%	/	/	/	/	-7%
O=S(=O)(Nc1cccc2ccccc12)c1ccc2ccccc2c1	/	/	3	/	2	/
Cc1cccc(C(=O)Nc2cccc(C(=O)N/N=C/c3ccccn3)c2)c1	0%	-10%	19	6%	13*	-7%
Cc1nn2c(-c3ccccc3)nnc2c2ccccc12	-8%	-18%	41	7%	11*	-4%
O=C(NC(=S)NCCc1ccccn1)c1ccco1	-6%	-2%	26	-9%	23*	-12%
Cc1cc(C(=O)CN2C(=O)NC(C)(c3ccccc3)C2=O)c(C)n1CC1CCCO1 (stereo not drawn)	-9%	0%	-7	-2%	-3	-1%
